Laboratory results as given in PubChem BioAssay (NCATS).
Records with an inconclusive call do not appear. Calls of active or inactive are those of the source. Calls follow the shape of the dose curve; as a rule, active = well fitted cell-killing curve with a large enough effect; inconclusive = small, poorly fitted or top-dose-only effect; inactive = no such curve, though single readings can be large or run the other way. Residues, ends and D or L forms follow the SMILES beside them. *: point of attachment. Cbz = O=C(OCc1ccccc1)*

experiment: qHTS of pediatric cancer cell lines to identify multiple opportunities for drug repurposing: Primary screen for Rh30 cells (AID 1347107); settings: Rh30 rhabdomyosarcoma viability, CellTiter-Glo luminescence, 48 h; series mostly up to 46 µM; activity change, negative = cytotoxic: at the top concentration; also: nearly all actives have a fitted effect of over 75% in size
Description: Drug repurposing or repositioning has been offered as a strategy for drug development in oncology programs. This approach has special potential for childhood cancers and other rare or orphan diseases, where the expected return on new drug development has been a disincentive to pharmaceuticals.
In this project we exploit the poly-pharmacology of drugs to discover new indications via phenotypic screening of a panel of 19 well-characterized cell lines derived from solid tumors seen in children and adolescents. The goal is to identify approved drugs with previously unrecognized anticancer properties that has the potential to reveal new mechanisms and biological processes involved in carcinogenesis or drug resistance. We employed a titration-based paradigm (quantitative high-throughput screening or qHTS), where all compounds were tested at multiple concentrations for their effect on cell viability. Concentration-response curves (CRCs) were derived directly from the primary screen, and both potency and efficacy values were used to identify compounds with robust bioactivity profiles. We screened the NIH Chemical Genomics Center (NCGC) Pharmaceutical Collection (NPC) and Mechanism Interrogation Plate (MIPE) small molecule collections of approved and investigational compounds against these cell lines; and measured metabolically active cells after 48 hours of compound treatment as a proxy for cell viability.
Assay Submitter: Nathalia J. Martinez, National Center for Advancing Translational Sciences, National Institutes of Health, Rockville, MD, USA; email: natalia.martinez@nih.gov
[1] Shen, M et al. Quantitative high-throughput phenotypic screening of pediatric cancer cell lines identifies multiple opportunities for drug repurposing. Oncotarget 2017 Dec 19;9(4):4758-4772. PMID 29435139.
The cells were obtained from University of North Carolina (UNC), Pediatric Preclinical Testing Program (PPT), and Coriell Institute (CI).
qHTS cell viability assay:
Cells were assayed in growth media at a density of 500-1,000 cells/well. Five microliters of cells were dispensed into 1,536-well, white, solid-bottom, TC-treated plates (Greiner Bio One) using a multidrop dispenser and incubated at 37 degrees C, 5% CO2, under a humidified atmosphere for 5 hours. Twenty-three nanoliters of compounds and controls (neutral control DMSO or positive control bortezomib at final concentration of 2.3 µM) were subsequently transferred by Kalypsys pintool. For primary screens, the MIPE collection was tested at 11-point dilutions (final concentrations range from 0.78 nM to 46 µM) and the NPC collection at 8-point dilutions (final concentrations range from 0.59 nM to 46 µM). Compounds tested in follow-up screens were assayed at 11-point dilutions. Cells were incubated for 48 hours, followed by addition of 3 µL of CellTiter-Glo (Promega). After a 15 min incubation at room temperature, samples were analyzed for luminescence intensity using a ViewLux High-throughput CCD imager equipped with clear filters.
% is scaled to controls: 0 for no effect and ±100 for the full control effect; potency is read from the fitted curve at half-maximal effect.

| Compound | Potency | activity change, negative = cytotoxic |
| --- | --- | --- |
| CCCCCCCCc1ccc(CCC(N)(CO)CO)cc1 | 18.7 µM (active) |  |
| CCN(CC)Cc1ccc2cc(COC(=O)Nc3ccc(C(=O)NO)cc3)ccc2c1 | 4.69 µM (active) |  |
| C[C@H](NCc1ccc2c(c1)nc(NC(=O)c1ccc(-c3cn[nH]c3)s1)n2CCc1ccccc1)C(C)(C)C | 14.8 µM (active) |  |
| O=C(Nc1ccc(Oc2ccnc3[nH]ccc23)c(F)c1)c1cccn(-c2ccc(F)cc2)c1=O |  | 0.522% (inactive) |
| COc1cc(C)c(C=CC(C)=CC=CC(C)=CC(=O)O)c(C)c1C |  | 17.3% (inactive) |
| NC(=NCCCCCCN=C(N)N=C(N)Nc1ccc(Cl)cc1)N=C(N)Nc1ccc(Cl)cc1 | 4.69 µM (active) |  |
| O=C(O)CCCCCC(=O)NN=C1CCCC1 |  | 20% (inactive) |
| Cc1ccc([N+](=O)[O-])cc1S(=O)(=O)N(C)N=Cc1cnc2ccc(Br)cn12 |  | -24.7% (inactive) |
| C=C[C@@H]1CN2CCC1C[C@H]2[C@H](O)c1ccnc2ccc(OC)cc12 (stereo not given in full) |  | 15.5% (inactive) |
| CON=C(C(=O)N[C@@H]1C(=O)N2C(C(=O)O)=C(Cn3ccc(=N)n3CCO)CS[C@H]12)c1csc(N)n1 |  | 18.8% (inactive) |
| O=C(O)c1ccc(Nc2ncc3c(n2)-c2ccc(Cl)cc2C(c2c(F)cccc2F)=NC3)cc1 | 18.7 µM (active) |  |
| CC(C)N(CC[C@H](c1ccccc1)c1cc(CO)ccc1O)C(C)C |  | 25.9% (inactive) |
| O=C1NC(=O)[C@@H](c2cn3c4c(cccc24)CCC3)[C@H]1c1c[nH]c2ccccc12 |  | 5.41% (inactive) |
| Cc1cc(O)c2c(c1)C(=O)c1cccc(O)c1C2=O |  | 10.5% (inactive) |
| CN1CCc2c(c3ccccc3n2Cc2ccc(C(=O)NO)cc2)C1 | 20.9 µM (active) |  |
| C=C1CCC2[C@](C)(CO)C(O)CC[C@]2(C)C1CC=C1C(=O)OCC1O (stereo not given in full) |  | 7.01% [at 92.7 µM] (inactive) |
| CCC(C(=O)O)C1CCC(C)C(C(C)C(O)C(C)C(=O)C(CC)C2OC3(C=CC(O)[C@@]4(CC[C@](C)(C5CC[C@@](O)(CC)C(C)O5)O4)O3)C(C)CC2C)O1 (stereo not given in full) |  | -24.1% (inactive) |
| OC[C@@H](O)[C@@H](O)[C@H](O)[C@@H](O)CO |  | 30.9% (inactive) |
| C=Cc1c(C)c2cc3nc(cc4[nH]c(cc5nc(cc1[nH]2)C(C)=C5CCC(=O)O)c(CCC(=O)OC)c4C)[C@@]1(C)C3=CC=C(C(=O)OC)[C@H]1C(=O)OC |  | -5.02% (inactive) |
| CC(=O)N1CCN(c2ccc(OCc3nn(C)c(C)c3-c3cccc4c(CCCOc5cccc6ccccc56)c(C(=O)O)n(Cc5cccnc5)c34)cc2)CC1 | 4.69 µM (active) |  |

| Compound | Potency | activity change, negative = cytotoxic |
| --- | --- | --- |
| CCC[C@H]1C[C@H](C(=O)N[C@@H]([C@@H]2O[C@@H](SC)[C@@H](O)[C@@H](O)[C@@H]2O)[C@H](C)Cl)N(C)C1 |  | 25.2% (inactive) |
| N#CC(=C(N)Sc1ccc(N)cc1)c1ccccc1C(F)(F)F |  | -5.31% (inactive) |
| Cn1c(Nc2ccc(C(F)(F)F)cc2)nc2cc(Oc3ccnc(-c4ncc(C(F)(F)F)[nH]4)c3)ccc21 |  | -10.7% (inactive) |
| OC[C@H]1OC(O)C[C@@H](O)[C@H]1O (stereo not given in full) |  | 18% (inactive) |
| N[C@H]1CN(c2c(F)cc3c(=O)c(C(=O)O)cn(C4C[C@@H]4F)c3c2Cl)CC12CC2 (stereo not given in full) |  | 3.64% (inactive) |
| CCN1CCN(C(=O)N[C@H](C(=O)N[C@@H]2C(=O)N3C(C(=O)O)=C(CSc4nnnn4C)CS[C@@H]23)c2ccc(O)cc2)C(=O)C1=O |  | 26.1% [at 9.22 µM] (inactive) |
| c1cncc(CN2CCC(n3ncc4c(N5CCOCC5)nc(-c5ccc6[nH]ccc6c5)nc43)CC2)c1 | 14.8 µM (active) |  |
| Cn1cc(C[C@@H](N)C(=O)O)c2ccccc21 |  | 20.8% [at 16.1 µM] (inactive) |
| CC(C)C[C@H](NC(=O)CNC(=O)c1cc(Cl)ccc1Cl)B1OC(=O)CC(CC(=O)O)(C(=O)O)O1 (stereo not given in full) | 1.48 µM (active) |  |
| CN1C(C(=O)Nc2ccccn2)=C(O)c2sc(Cl)cc2S1(=O)=O |  | -12% (inactive) |
| O=C1NC(=O)C(=Cc2ccc3nccc(-c4ccncc4)c3c2)S1 | 1.48 µM (active) |  |
| COc1cc(C(C)C)c(Oc2cnc(NC(CO)CO)nc2N)cc1I |  | 2.66% (inactive) |
| C[C@@]12C[C@@]3(O)O[C@@H](O1)[C@]1(COC(=O)c4ccccc4)[C@@H]3C[C@@]12O[C@@H]1O[C@H](CO)[C@@H](O)[C@H](O)[C@@H]1O |  | 19.3% (inactive) |
| CON=C(C(=O)N[C@@H]1C(=O)N2C(C(=O)O)=C(CSC(=O)c3ccco3)CS[C@H]12)c1csc(N)n1 |  | 19.8% (inactive) |
| O=C(NC1CC1)c1cccc(-c2ccc3c(NC(=O)C4CC4)n[nH]c3c2)c1 |  | -29.7% (inactive) |
| CC[C@H]1OC(=O)[C@H](C)[C@@H](O[C@H]2C[C@@](C)(OC)[C@@H](O)[C@H](C)O2)[C@H](C)[C@@H](O[C@@H]2O[C@H](C)C[C@H](N(C)C)[C@@H]2O)[C@](C)(OC)C[C@@H](C)C(=O)[C@H](C)[C@@H](O)[C@]1(C)O |  | 9.55% (inactive) |
| COc1ccc(C(C)=O)c(O)c1 |  | 16.4% (inactive) |
| COc1cccc2c1C(=O)c1c(O)c3c(c(O)c1C2=O)C[C@@](O)(C(C)=O)C[C@H]3O[C@H]1C[C@H](N)[C@H](O)[C@H](C)O1 |  | -2.95% (inactive) |
| CCC(C=C[C@@H]1OC(=O)C=C[C@H]1C)=C[C@H](C)CC=CC(C)=C[C@@H](C)C(=O)[C@@H](C)[C@H](O)[C@@H](C)CC(C)=CC(=O)O |  | -1.27% [at 1.86 µM] (inactive) |
| CC(C)C[C@@H](C=O)NC(=O)[C@H](CC(C)C)NC(=O)[C@H](CC(C)C)NC(=O)OCc1ccccc1 (Cbz-Leu-Leu-Leu-aldehyde) | 3.72 µM (active) |  |
